These results are taken from PubChem BioAssay (NCATS).

Several values for one entry are separate records, joined by “and”; a condition that tells them apart may be missing. Equal entries are not always repeated. Records with an inconclusive call do not appear. Activity calls are given as the source filed them. Unless noted, calls follow the shape of the dose curve; as a rule, active = well fitted curve in the direction sought with a large enough effect; inconclusive = small, poorly fitted or top-dose-only effect, or another doubt; inactive = no such curve, though single readings can be large; an effect the other way counts as inactive or inconclusive.

Test [1] is described as follows: qHTS for Activators of Parkin Expression: LOPAC Validation Assay (NLuc Reporter) (AID 720572;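 also: 0% = DMSO and 100% = positive control compound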). The essentials:
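Neuronal cells with a Parkin promoter-driven FLuc/NLuc coincidence reporter were treated 24 h at 37 C in 7-point dose response (LOPAC). NLuc luminescence read after FLuc; signals normalized to DMSO and positive control (100%).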
For orientation: Quantitative high-throughput screening tests each substance at several concentrations.

Test [2] addresses T1, Hexokinase-4 (Homo sapiens) + Glucokinase regulatory protein (Homo sapiens) (UniProt P35557+Q14397). Kind of test: qHTS assay for inhibitors of recombinant human GCK-GKRP interaction: Diaphorase-coupled assay (AID 743205). The essentials:
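Signal derives from resorufin generated by diaphorase, linked to GCK turnover of glucose (5 mM) and ATP (0.4 mM). Enzyme complex was added after a 20-minute compound preincubation and monitored for 30 minutes.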

In test [3] the target is T1, Hexokinase-4 (Homo sapiens) + Glucokinase regulatory protein (Homo sapiens). Put plainly: qHTS assay for inhibitors of recombinant human GCK-GKRP interaction: ADP-Glo assay (AID 743206).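 Also: plate controls were DMSO plus enzyme for no effect and no enzyme for full effect.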 The essentials:
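GST-GCK and FLAG-GKRP (15 nM each in the dispensed mix, with 2 uM S6P) react with 0.4 mM ATP and 5 mM glucose (final) in Hepes pH 7.6 for 60 min at room temperature. ADP is measured by ADP-Glo luminescence.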

Test [4] has the same target. Kind of test: qHTS assay for inhibitors of recombinant human GCK-GKRP interaction: HTRF assay (AID 743207).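 Also: 0% = DMSO with GCK present and -100% = DMSO wells lacking GCK.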 A digest of the protocol:
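Titration screening format: recombinant GST-GCK and FLAG-GKRP at 5 nM, S6P at 2 uM, labelled anti-tag antibodies, 60 min at RT, dual-wavelength HTRF readout.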

Test [5] can be described thus: qHTS Assay for Identifying Gametocytocidal Compounds (AID 743244). Also: potency is read from the fitted curve at half-maximal effect.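 As to max response: % is scaled to controls: 0 for no effect and ±100 for the full control effect; actives lower the fluorescent signal which means gametocytes are killed.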 As to conditions: P. falciparum 3D7 stage III-V gametocytes, alamarBlue, 72 h; max response: stronger effect = lower value. The essentials:
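Late gametocytes (III–V), P. falciparum 3D7; 72 h drug, then 24 h alamarBlue; resazurin reduction read by fluorescence.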

The nature of test [6]: qHTS assay for small molecule agonists of the antioxidant response element (ARE) signaling pathway measured by Nrf2-dependant transcriptional activity (AID 720636; active = well fitted curve in the direction sought with a large enough effect in the repeat runs; an effect the other way counts as inactive or inconclusive;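 also: HepG2 cells with an ARE-driven luciferase reporter; % of control where 0% means no effect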). The essentials:
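First, ARE-luc HepG2 cells attached for 6 hr at 37 C in 1% dialyzed FBS medium. Next, compound or DMSO was added and incubated 16 hr. Finally, ONE-Glo reagent was added and luminescence measured after 30 min.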

Test [7] is described as follows: qHTS assay for cell viability of HEK293 cells (AID 743288). Also: nearly all actives have a fitted effect of over 50% in size. Also: potency is read from the fitted curve at half-maximal effect. As to max response: % is scaled to controls: 0 for no effect and ±100 for the full control effect. As to conditions: ATP luminescence (CellTiter-Glo), 18 h; max response: stronger effect = lower value. The essentials:
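Luminescent ATP quantitation served as the viability read-out. Cells (parental HEK293, 2,000/well) received compounds after at least 5 h at 37 C and were exposed for 18 h before a 30 min room-temperature reagent step.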

Test [8] in a line: qHTS assay for cell viability of the p53RE-bla HCT-116 cell line (AID 743292). Also: % is scaled to controls: 0 for no effect and ±100 for the full control effect; nearly all actives have a fitted effect of over 55% in size. The essentials:
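Quantitative high-throughput format: compounds in DMSO were pinned onto p53RE-bla HCT-116 cells (4,000/well) and incubated 16 h at 37 C. Total intracellular ATP, read by CellTiter-Glo luminescence, reflects viable cell number.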

Test [9] is described as follows: qHTS assay for small molecule antagonists of the retinoid-related orphan receptor gamma (ROR-gamma) signaling pathway - cell viability counter screen (AID 720652; active = well fitted curve in the direction sought with a large enough effect in the repeat runs; an effect the other way counts as inactive or inconclusive;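 also: compound exposure lasted 16 hr before ATP read; % is scaled to controls: 0 for no effect and ±100 for the full control effect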). A digest of the protocol: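 Cytotoxicity is quantified via intracellular ATP (CellTiter-Glo luminescence) in doxycycline-induced CHO ROR response element-luciferase reporter cells treated with compound for 16 hr at 37 C, 5% CO2.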

Test [10] can be described thus: qHTS profiling for inhibitors of Plasmodium falciparum (3D7) proliferation (AID 743322; call rule not given here;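 also: infected erythrocytes exposed to compound for 72 h before lysis; 100% = DMSO vehicle wells and 0% = 0.29 µM artemisinin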). As to conditions: P. falciparum 3D7 proliferation; at 28.7 µM (top of the series). The essentials: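 Erythrocytes infected with P. falciparum (0.3% parasitemia, 2.5% hematocrit) incubated with compounds 72 h at 37 C, 5% CO2. Lysis with saponin/Triton buffer containing SYBR Green I, overnight at room temperature in the dark; DNA fluorescence (485/535 nm) normalised to 0.29 uM artemisinin and DMSO.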

T1 sequence (P35557 whole entry, looked up): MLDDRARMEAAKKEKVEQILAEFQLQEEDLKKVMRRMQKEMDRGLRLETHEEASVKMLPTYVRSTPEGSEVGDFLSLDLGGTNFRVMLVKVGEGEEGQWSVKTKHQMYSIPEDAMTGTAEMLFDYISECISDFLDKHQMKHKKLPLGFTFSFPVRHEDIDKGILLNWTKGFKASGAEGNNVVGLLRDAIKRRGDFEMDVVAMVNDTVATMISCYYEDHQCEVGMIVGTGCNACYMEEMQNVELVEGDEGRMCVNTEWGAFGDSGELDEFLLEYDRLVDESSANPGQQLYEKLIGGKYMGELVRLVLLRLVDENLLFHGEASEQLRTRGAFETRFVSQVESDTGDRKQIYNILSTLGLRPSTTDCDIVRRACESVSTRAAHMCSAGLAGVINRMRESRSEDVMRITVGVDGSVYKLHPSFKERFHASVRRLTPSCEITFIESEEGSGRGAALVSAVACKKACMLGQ
T1 sequence (Q14397 whole entry, looked up): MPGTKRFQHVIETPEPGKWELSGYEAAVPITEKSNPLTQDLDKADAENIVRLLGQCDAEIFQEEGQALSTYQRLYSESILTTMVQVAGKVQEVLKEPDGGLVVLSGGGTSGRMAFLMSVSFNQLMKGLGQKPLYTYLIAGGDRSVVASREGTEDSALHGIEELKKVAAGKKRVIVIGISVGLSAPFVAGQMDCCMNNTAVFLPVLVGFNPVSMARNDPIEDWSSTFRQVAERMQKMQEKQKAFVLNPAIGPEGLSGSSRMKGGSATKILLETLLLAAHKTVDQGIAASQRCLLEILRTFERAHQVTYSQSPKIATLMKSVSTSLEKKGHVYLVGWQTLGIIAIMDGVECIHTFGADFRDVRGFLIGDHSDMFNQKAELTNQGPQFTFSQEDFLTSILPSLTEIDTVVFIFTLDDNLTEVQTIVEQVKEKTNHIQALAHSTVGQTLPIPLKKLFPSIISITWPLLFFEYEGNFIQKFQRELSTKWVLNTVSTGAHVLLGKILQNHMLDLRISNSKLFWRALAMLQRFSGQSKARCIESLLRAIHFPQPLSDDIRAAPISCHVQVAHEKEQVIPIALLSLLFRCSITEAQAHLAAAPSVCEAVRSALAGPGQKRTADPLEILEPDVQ

As for `Fc1ccc(C(OCCN2CCN(CCCc3ccccc3)CC2)c2ccc(F)cc2)cc1`, the compound was called inactive in [1], in [2], in test [3] and in test [4].
For the compound `CCCN1CCC[C@@H]2Cc3[nH]ncc3C[C@H]21`, the outcome in test [1], in [2], in test [3] and in [4] was inactive. In test [5], the max response was -4.72% (inactive) and 8.32% (inactive) and 17.4% (inactive).
For the compound `CC[C@@H](CO)NC(=O)[C@@H]1C=C2c3cccc4c3c(cn4C)C[C@H]2N(C)C1`, the compound was classed as inactive in test [1], in test [3] and in test [4]. Moreover, the max response in test [5] is 1.36% (inactive).
`NCC1(CC(=O)O)CCCCC1`: the compound was classed as inactive in [1], in test [2], in test [3] and in [4]. The max response in test [5] was 10.3% (inactive).
As for `CC(C)=CCOc1c2occc2cc2ccc(=O)oc12`, the compound was called inactive in [1], in [2], in test [3] and in test [4]. In test [5], the max response is -4.41% (inactive) and 18.6% (inactive).
Turning to `Nc1ccncc1`, the compound was called inactive in test [1], in test [2], in test [3] and in test [4]. Besides, the Potency result in test [6] and in [8] was “inactive” in each case. Further, the max response in test [5] is 0.934% (inactive) and 25.7% (inactive); in [7] it was -3.71% (inactive).
In the case of `CCCC(C)(COC(N)=O)COC(=O)NC(C)C` (centres undefined), the call in [1], in test [2], in [3] and in [4] was inactive. In addition, the Potency result in test [6], in test [9] and in test [8] was “inactive” throughout. For the same compound, the max response in test [5] is 10.4% (inactive) and -6.54% (inactive); in test [7], -8.51% (inactive) and -1.5% (inactive).
Consider `NCC(CC(=O)O)c1ccc(Cl)cc1` (centres undefined), for which the compound was called inactive in test [1], in [2], in test [3] and in [4]. Moreover, the max response in test [5] was 0.281% (inactive) and 9.05% (inactive).
Regarding `CNCC(O)c1ccc(O)cc1` (centres undefined), the call in test [1], in test [2], in test [3] and in [4] was inactive. For the same compound, the Potency result in test [6], in [9] and in [8] was “inactive” each time. Further, the figures for the max response in test [5] and in test [7] were 28.1% (inactive) and -7.41% (inactive), respectively.
Consider `COc1ccc(C(CN(C)C)C2(O)CCCCC2)cc1` (centres undefined), for which the result in test [1], in [2], in [3] and in test [4] was inactive. Also, the max response in test [5] is 4.64% (inactive) and 5.5% (inactive).
As to `c1ccc2c(c1)Nc1ccccc1S2`, the Potency result in [6], in test [9] and in [8] was “inactive” each time. In [5], the Potency was 22.4 µM (active) and 28.2 µM (active). Moreover, the max response in test [7] is -11.4% (inactive) and -9% (inactive).
As to `c1ccc(C2CC2)c(OCC2=NCCN2)c1`, the compound was called inactive in test [1], in test [2], in test [3] and in test [4]. In [5], the max response is -3.84% (inactive) and 23.7% (inactive).
For `C=C(C)[C@H]1Cc2c(ccc3c2O[C@@H]2COc4cc(OC)c(OC)cc4[C@@H]2C3=O)O1`, the compound was called inactive in test [1], in test [2], in [3] and in [4]. Moreover, the Potency entry in test [6] and in test [8] was “inactive” throughout. Also, the max response in test [5] is 2.33% (inactive) and 3.94% (inactive). In addition, the remaining parasite growth % (stronger effect = lower value) in test [10] was determined as 82.1%.
Regarding `Cc1cccc(C)c1NC1=NCCCS1`, the compound was called inactive in [1], in test [2], in [3] and in [4]. In addition, the max response in test [5] was 0.533% (inactive) and 4.4% (inactive).
With `CCOP(=S)(OCC)Oc1cc(C)nc(C(C)C)n1`, the Potency entry in [6], in test [9] and in test [8] was “inactive” in each case. The max response in test [5] was 18.9% (inactive); in test [7] it was 0.702% (inactive) and -4.39% (inactive).
As for `CC(=O)[C@H]1CC[C@H]2[C@@H]3CC[C@H]4C[C@H](O)CC[C@]4(C)[C@H]3C(=O)C[C@]12C`, the result in test [1], in test [2], in [3] and in [4] was inactive. Besides, the max response in test [5] is -4.24% (inactive) and 9.55% (inactive).
For `C[C@]12CCC(=O)C(O)=C1CC[C@@H]1[C@@H]2CC[C@]2(C)C(=O)CC[C@@H]12`, the result in [1], in test [2], in test [3] and in [4] was inactive. The Potency entry in test [6] and in test [8] was “inactive” throughout. The max response in test [5] is 8.31% (inactive) and 12.3% (inactive); in test [7], -3.27% (inactive). The remaining parasite growth % (stronger effect = lower value) in test [10] turned out to be 90.5%.
`CC(O)(CS(=O)(=O)c1ccc(F)cc1)C(=O)Nc1ccc(C#N)c(C(F)(F)F)c1` (centres undefined): the outcome in test [1], in [2], in test [3] and in test [4] was inactive. The max response in [5] was 4.22% (inactive) and -26.1% (inactive). Moreover, the remaining parasite growth % (stronger effect = lower value) in [10] was found to be 91.3%.
With `OCCOc1ccccc1`, the Potency result in [6], in test [9] and in test [8] was “inactive” throughout. Also, the max response in [5] is 3.27% (inactive) and 3.36% (inactive); in test [7] it was -3.53% (inactive) and -2.57% (inactive) and -13.5% (inactive).
Consider `C[C@@H]1O[C@@H](O[C@H]2C[C@@H](O)[C@]3(CO)[C@H]4[C@H](O)C[C@]5(C)[C@@H](C6=CC(=O)OC6)CC[C@]5(O)[C@@H]4CC[C@]3(O)C2)[C@H](O)[C@H](O)[C@H]1O`, for which the call in test [1], in [2], in test [3] and in test [4] was inactive. Also, in test [6], the Potency entry was “inactive”. The max response in [5] is -6.85% (inactive) and -3.14% (inactive) and -2.93% (inactive). In test [7], the Potency is 63.1 nM (active).
